Experimental data: PubChem BioAssay AID1159580 (chemical genetic matrix, 2015)
Hit rate of the full screen: of about 5,500 compounds, about 2,000 (36%) were called active. Inconclusive results (about 18%) are left out. No stated cut-off is given here; in the data, active means normalized growth mostly below about 0.91 (no sharp cut-off); inconclusive means no clear call, values can overlap the other calls; inactive means mostly above about 0.92. The list shows a part of the results.

Assay: chemical genetic growth profiling, strain panel (AID 1159580);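 further: tested at 20 µM; growth read once vehicle control cultures reached saturation at 30 °C; 1 = growth at the plate median or of vehicle wells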
Conditions: growth OD

Measured: normalized growth

CC(=O)Nc1nnc(S(N)(=O)=O)s1
active: S. cerevisiae deletion strains, locus YKL190W, strain CNB1, stronger effect = lower value 0.569 | S. cerevisiae deletion strains, locus YKR001C, strain vps1, stronger effect = lower value 0.884 | S. cerevisiae deletion strains, locus YLR039C, strain RIC1, stronger effect = lower value 0.423 | S. cerevisiae deletion strains, locus YLR058C, strain SHM2, stronger effect = lower value 0.837 | S. cerevisiae deletion strains, locus YLR262C, strain YPT6, stronger effect = lower value 0.321 | S. cerevisiae deletion strains, locus YLR330W, strain CHS5, stronger effect = lower value 0.557 | S. cerevisiae deletion strains, locus YLR342W, strain FKS1 (second series), stronger effect = lower value 0.496 | S. cerevisiae deletion strains, locus YLR418C, strain cdc73, stronger effect = lower value 0.637 | S. cerevisiae deletion strains, locus YML016C, strain PPZ1, stronger effect = lower value 0.412 | S. cerevisiae deletion strains, locus YMR263W, strain SAP30, stronger effect = lower value 0.809 | S. cerevisiae deletion strains, locus YMR307W, strain GAS1, stronger effect = lower value 0.439 | S. cerevisiae deletion strains, locus YNL067W, strain RPL9B, stronger effect = lower value 0.755 | S. cerevisiae deletion strains, locus YNL233W, strain BNI4, stronger effect = lower value 0.792 | S. cerevisiae deletion strains, locus YNL307C, strain MCK1, stronger effect = lower value 0.846 | S. cerevisiae deletion strains, locus YNL322C, strain KRE1, stronger effect = lower value 0.592 | S. cerevisiae deletion strains, locus YOL006C, strain TOP1, stronger effect = lower value 0.141 | S. cerevisiae deletion strains, locus YOR061W, strain CKA2, stronger effect = lower value 0.702 | S. cerevisiae deletion strains, locus YOR069W, strain VPS5, stronger effect = lower value 0.826 | S. cerevisiae deletion strains, locus YPL241C, strain CIN2, stronger effect = lower value 0.645 | S. cerevisiae deletion strains, strain wtn01, stronger effect = lower value 0.874 | S. cerevisiae strains, strain wild type, stronger effect = lower value 0.533
inactive: S. cerevisiae deletion strains, locus YKL009W, strain mrt4, stronger effect = lower value 1.03 | S. cerevisiae deletion strains, locus YKL068W, stronger effect = lower value 1 | S. cerevisiae deletion strains, locus YKL085W, strain MDH1 (second series), stronger effect = lower value 1.01 | S. cerevisiae deletion strains, locus YKL085W, strain MDH1, stronger effect = lower value 1.01 | S. cerevisiae deletion strains, locus YKL160W, strain elf1, stronger effect = lower value 1 | S. cerevisiae deletion strains, locus YKR026C, strain gcn3, stronger effect = lower value 1 | S. cerevisiae deletion strains, locus YKR091W, strain srl3, stronger effect = lower value 1.01 | S. cerevisiae deletion strains, locus YLL001W, strain dnm1, stronger effect = lower value 1.01 | S. cerevisiae deletion strains, locus YLL026W, stronger effect = lower value 1.01 | S. cerevisiae deletion strains, locus YLL041C, strain sdh2, stronger effect = lower value 1.01 | S. cerevisiae deletion strains, locus YLR027C, strain aat2, stronger effect = lower value 1.01 | S. cerevisiae deletion strains, locus YLR102C, strain apc9, stronger effect = lower value 0.99 | S. cerevisiae deletion strains, locus YLR113W, strain HOG1, stronger effect = lower value 0.982 | S. cerevisiae deletion strains, locus YLR221C, strain rsa3, stronger effect = lower value 0.986 | S. cerevisiae deletion strains, locus YLR258W, strain gsy2, stronger effect = lower value 1.01 | S. cerevisiae deletion strains, locus YLR262C, strain YPT6 (second series), stronger effect = lower value 1.04 | S. cerevisiae deletion strains, locus YLR268W, strain sec22, stronger effect = lower value 0.895 | S. cerevisiae deletion strains, locus YLR320W, strain mms22, stronger effect = lower value 0.99 | S. cerevisiae deletion strains, locus YLR342W, strain FKS1, stronger effect = lower value 1.02 | S. cerevisiae deletion strains, locus YLR357W, strain rsc2, stronger effect = lower value 1 | S. cerevisiae deletion strains, locus YLR370C, strain arc18, stronger effect = lower value 0.996 | S. cerevisiae deletion strains, locus YLR371W, strain rom2, stronger effect = lower value 0.945 | S. cerevisiae deletion strains, locus YLR384C, strain iki3, stronger effect = lower value 1 | S. cerevisiae deletion strains, locus YML032C, strain rad52, stronger effect = lower value 1.01 | S. cerevisiae deletion strains, locus YML120C, strain ndi1, stronger effect = lower value 1.02 | S. cerevisiae deletion strains, locus YML124C, strain tub3, stronger effect = lower value 1.01 | S. cerevisiae deletion strains, locus YMR058W, strain fet3, stronger effect = lower value 1.02 | S. cerevisiae deletion strains, locus YMR078C, strain ctf18, stronger effect = lower value 0.994 | S. cerevisiae deletion strains, locus YMR125W, strain sto1, stronger effect = lower value 0.989 | S. cerevisiae deletion strains, locus YMR129W, stronger effect = lower value 1.02 | S. cerevisiae deletion strains, locus YMR205C, strain PFK2, stronger effect = lower value 1.01 | S. cerevisiae deletion strains, locus YMR223W, strain ubp8, stronger effect = lower value 0.904 | S. cerevisiae deletion strains, locus YMR231W, strain pep5, stronger effect = lower value 0.993 | S. cerevisiae deletion strains, locus YNL071W, strain lat1, stronger effect = lower value 1.01 | S. cerevisiae deletion strains, locus YNL128W, strain TEP1, stronger effect = lower value 1 | S. cerevisiae deletion strains, locus YNL175C, strain NOP13, stronger effect = lower value 1.03 | S. cerevisiae deletion strains, locus YNL183C, strain NPR1, stronger effect = lower value 0.959 | S. cerevisiae deletion strains, locus YNL197C, strain WHI3, stronger effect = lower value 1 | S. cerevisiae deletion strains, locus YNL209W, strain ssb2, stronger effect = lower value 1.01 | S. cerevisiae deletion strains, locus YNL224C, strain SQS1, stronger effect = lower value 0.996 | S. cerevisiae deletion strains, locus YNL248C, strain rpa49, stronger effect = lower value 0.971 | S. cerevisiae deletion strains, locus YNL250W, strain rad50, stronger effect = lower value 1.01 | S. cerevisiae deletion strains, locus YNL271C, strain bni1, stronger effect = lower value 1.01 | S. cerevisiae deletion strains, locus YNL298W, strain CLA4, stronger effect = lower value 1 | S. cerevisiae deletion strains, locus YNL322C, strain KRE1 (second series), stronger effect = lower value 1.01 | S. cerevisiae deletion strains, locus YNR049C, strain mso1, stronger effect = lower value 1.02 | S. cerevisiae deletion strains, locus YNR052C, strain pop2, stronger effect = lower value 0.995 | S. cerevisiae deletion strains, locus YOL012C, strain htz1 0.275 | S. cerevisiae deletion strains, locus YOL147C, strain pex11, stronger effect = lower value 1.01 | S. cerevisiae deletion strains, locus YOR001W, strain rrp6, stronger effect = lower value 1.02 | S. cerevisiae deletion strains, locus YOR070C, strain gyp1, stronger effect = lower value 1 | S. cerevisiae deletion strains, locus YOR080W, strain dia2, stronger effect = lower value 1.01 | S. cerevisiae deletion strains, locus YOR083W, strain WHI5 (second series), stronger effect = lower value 1.02 | S. cerevisiae deletion strains, locus YOR083W, strain WHI5, stronger effect = lower value 0.993 | S. cerevisiae deletion strains, locus YOR106W, strain vam3, stronger effect = lower value 1.02 | S. cerevisiae deletion strains, locus YOR136W, strain idh2, stronger effect = lower value 0.979 | S. cerevisiae deletion strains, locus YOR144C, strain elg1, stronger effect = lower value 1.01 | S. cerevisiae deletion strains, locus YOR184W, strain ser1, stronger effect = lower value 0.885 | S. cerevisiae deletion strains, locus YOR231W, strain MKK1, stronger effect = lower value 0.987 | S. cerevisiae deletion strains, locus YOR265W, strain rbl2, stronger effect = lower value 1.01 | S. cerevisiae deletion strains, locus YOR270C, strain vph1, stronger effect = lower value 1 | S. cerevisiae deletion strains, locus YOR290C, strain snf2, stronger effect = lower value 1 | S. cerevisiae deletion strains, locus YOR316C, strain cot1, stronger effect = lower value 0.982 | S. cerevisiae deletion strains, locus YPL051W, strain arl3, stronger effect = lower value 1 | S. cerevisiae deletion strains, locus YPL078C, strain atp4, stronger effect = lower value 1.02 | S. cerevisiae deletion strains, locus YPL106C, strain sse1, stronger effect = lower value 0.998 | S. cerevisiae deletion strains, locus YPL240C, strain hsp82, stronger effect = lower value 1 | S. cerevisiae deletion strains, locus YPL256C, strain CLN2, stronger effect = lower value 0.992 | S. cerevisiae deletion strains, locus YPR119W, strain clb2, stronger effect = lower value 1.01 | S. cerevisiae deletion strains, locus YPR141C, strain kar3, stronger effect = lower value 1.01 | S. cerevisiae deletion strains, locus YPR163C, strain tif3, stronger effect = lower value 0.987 | S. cerevisiae deletion strains, locus YPR167C, strain met16, stronger effect = lower value 0.964
